How the values were obtained:
Assay in all cases: DAPPL (digital affinity profiling via proximity ligation, sequencing); 10 mM Tris-HCl pH 7.5, 50 mM NaCl, 1 mM DTT, 4% glycerol, room temperature, 30 min; GST-TFs on glutathione beads, 16-mer random dsDNA library, 0.1% formaldehyde crosslink after washing; high values mean tight binding
Conditions in all cases: protein: recombinant; tags: N-terminal GST; dsDNA, one strand shown
FLI1 = target: T1, FLI1 (Homo sapiens, UniProt Q01543 1-452)
T1 sequence: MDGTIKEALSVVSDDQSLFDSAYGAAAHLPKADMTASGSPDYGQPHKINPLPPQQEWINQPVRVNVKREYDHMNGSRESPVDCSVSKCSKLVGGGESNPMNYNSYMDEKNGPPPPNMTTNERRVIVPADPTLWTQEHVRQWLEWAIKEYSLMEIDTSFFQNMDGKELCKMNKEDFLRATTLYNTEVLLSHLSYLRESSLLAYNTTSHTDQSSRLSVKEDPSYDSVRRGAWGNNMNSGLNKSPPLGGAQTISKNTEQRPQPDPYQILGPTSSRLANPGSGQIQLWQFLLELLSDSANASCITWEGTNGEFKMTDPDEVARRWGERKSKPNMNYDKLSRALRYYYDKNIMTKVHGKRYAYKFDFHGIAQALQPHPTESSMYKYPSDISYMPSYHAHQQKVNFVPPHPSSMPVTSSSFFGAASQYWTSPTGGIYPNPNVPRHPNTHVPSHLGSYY
Method in brief: (§1)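 Binding signal is given per hexamer as its read frequency for a factor divided by its frequency in the tag-only sample. GST-fused human transcription factors were expressed in yeast, captured on glutathione beads, barcoded with DNA and pooled with that sample, then incubated with 200 nmole of a 16-mer random double-stranded DNA library in Tris/NaCl/DTT/glycerol buffer for 30 min at room temperature. The pools were then washed, crosslinked, proximity-ligated, amplified by PCR and sequenced on an Illumina NextSeq500.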

ELK1 = target: T2, ELK1 (Homo sapiens, UniProt P19419 1-428)
T2 sequence: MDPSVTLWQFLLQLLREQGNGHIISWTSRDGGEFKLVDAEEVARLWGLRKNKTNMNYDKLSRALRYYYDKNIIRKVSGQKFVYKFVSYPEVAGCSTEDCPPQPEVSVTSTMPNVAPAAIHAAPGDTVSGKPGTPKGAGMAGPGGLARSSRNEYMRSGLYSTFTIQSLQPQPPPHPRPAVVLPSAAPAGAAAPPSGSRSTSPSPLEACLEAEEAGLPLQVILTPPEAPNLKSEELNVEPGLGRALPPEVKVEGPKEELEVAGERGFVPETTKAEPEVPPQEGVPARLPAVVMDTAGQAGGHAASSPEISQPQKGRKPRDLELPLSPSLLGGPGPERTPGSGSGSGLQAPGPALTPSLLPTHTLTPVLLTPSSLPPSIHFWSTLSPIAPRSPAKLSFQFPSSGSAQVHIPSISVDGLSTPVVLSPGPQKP
Method in brief: as §1

GABPA = target: T3, GABPA (Homo sapiens, UniProt Q06546 1-454)
T3 sequence: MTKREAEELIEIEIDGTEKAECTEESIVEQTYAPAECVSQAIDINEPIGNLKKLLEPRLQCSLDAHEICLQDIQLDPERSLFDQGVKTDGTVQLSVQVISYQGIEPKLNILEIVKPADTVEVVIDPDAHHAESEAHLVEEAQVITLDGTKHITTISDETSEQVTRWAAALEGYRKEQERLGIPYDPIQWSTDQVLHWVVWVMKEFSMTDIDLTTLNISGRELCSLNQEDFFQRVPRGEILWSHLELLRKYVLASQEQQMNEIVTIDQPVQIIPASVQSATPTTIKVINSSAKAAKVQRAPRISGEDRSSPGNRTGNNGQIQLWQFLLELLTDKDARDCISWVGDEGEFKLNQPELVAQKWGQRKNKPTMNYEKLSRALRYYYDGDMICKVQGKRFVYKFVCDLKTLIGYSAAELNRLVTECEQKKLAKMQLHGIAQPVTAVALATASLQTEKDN
Method in brief: as §1

ERG = target: T4, ERG (Homo sapiens, UniProt P11308 1-479)
T4 sequence: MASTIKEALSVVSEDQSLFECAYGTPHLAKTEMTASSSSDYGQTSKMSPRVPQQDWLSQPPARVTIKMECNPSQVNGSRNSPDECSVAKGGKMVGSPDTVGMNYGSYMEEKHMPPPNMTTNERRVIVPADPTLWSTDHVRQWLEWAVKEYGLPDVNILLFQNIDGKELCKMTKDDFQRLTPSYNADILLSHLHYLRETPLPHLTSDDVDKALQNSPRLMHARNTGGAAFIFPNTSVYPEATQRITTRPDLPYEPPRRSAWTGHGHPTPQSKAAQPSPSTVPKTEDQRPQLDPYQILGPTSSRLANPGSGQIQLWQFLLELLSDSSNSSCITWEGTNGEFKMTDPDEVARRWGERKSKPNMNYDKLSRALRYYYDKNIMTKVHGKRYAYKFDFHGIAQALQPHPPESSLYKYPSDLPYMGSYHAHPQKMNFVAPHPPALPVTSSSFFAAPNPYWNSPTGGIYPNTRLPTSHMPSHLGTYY
Method in brief: as §1

ELF1 = ELF1 (Homo sapiens, UniProt P32519 1-619)
Method in brief: as §1

EHF = target: T5, EHF (Homo sapiens, UniProt Q9NZC4 1-300)
T5 sequence: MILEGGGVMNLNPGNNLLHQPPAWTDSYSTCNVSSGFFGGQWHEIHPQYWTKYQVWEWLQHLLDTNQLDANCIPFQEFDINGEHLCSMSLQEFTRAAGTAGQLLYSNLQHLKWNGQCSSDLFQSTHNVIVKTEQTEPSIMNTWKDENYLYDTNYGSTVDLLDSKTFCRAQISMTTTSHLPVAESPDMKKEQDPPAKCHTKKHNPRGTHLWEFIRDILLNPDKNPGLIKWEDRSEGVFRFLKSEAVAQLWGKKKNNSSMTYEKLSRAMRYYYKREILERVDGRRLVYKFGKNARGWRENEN
Method in brief: as §1

SPI1 = SPI1 (Homo sapiens, UniProt P17947 1-270)
Method in brief: as §1

SPIB = SPIB (Homo sapiens, UniProt Q01892 1-262)
Method in brief: as §1

ELK3 = target: T6, ELK3 (Homo sapiens, UniProt P41970 1-407)
T6 sequence: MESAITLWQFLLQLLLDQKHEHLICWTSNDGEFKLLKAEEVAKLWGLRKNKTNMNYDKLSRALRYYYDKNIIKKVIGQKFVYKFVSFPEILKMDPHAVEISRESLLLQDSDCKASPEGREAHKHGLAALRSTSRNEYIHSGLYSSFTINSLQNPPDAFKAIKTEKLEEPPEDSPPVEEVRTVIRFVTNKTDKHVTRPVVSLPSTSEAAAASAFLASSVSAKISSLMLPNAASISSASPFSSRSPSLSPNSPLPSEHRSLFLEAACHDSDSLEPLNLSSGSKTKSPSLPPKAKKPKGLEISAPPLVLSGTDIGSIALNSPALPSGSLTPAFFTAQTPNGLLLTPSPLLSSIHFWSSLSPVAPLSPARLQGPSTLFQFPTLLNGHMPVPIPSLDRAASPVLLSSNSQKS
Method in brief: as §1

FEV = target: T7, FEV (Homo sapiens, UniProt Q99581 1-238)
T7 sequence: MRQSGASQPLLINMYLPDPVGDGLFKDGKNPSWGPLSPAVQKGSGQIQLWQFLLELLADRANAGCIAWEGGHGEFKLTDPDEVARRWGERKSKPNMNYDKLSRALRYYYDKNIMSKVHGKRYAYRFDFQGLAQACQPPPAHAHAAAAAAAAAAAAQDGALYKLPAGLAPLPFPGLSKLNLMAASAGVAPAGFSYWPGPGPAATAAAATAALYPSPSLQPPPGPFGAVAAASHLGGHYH
Method in brief: as §1

ETV5 = ETV5 (Homo sapiens, UniProt P41161 1-510)
Method in brief: as §1

SPIC = target: T8, SPIC (Homo sapiens, UniProt Q8N5J4 1-248)
T8 sequence: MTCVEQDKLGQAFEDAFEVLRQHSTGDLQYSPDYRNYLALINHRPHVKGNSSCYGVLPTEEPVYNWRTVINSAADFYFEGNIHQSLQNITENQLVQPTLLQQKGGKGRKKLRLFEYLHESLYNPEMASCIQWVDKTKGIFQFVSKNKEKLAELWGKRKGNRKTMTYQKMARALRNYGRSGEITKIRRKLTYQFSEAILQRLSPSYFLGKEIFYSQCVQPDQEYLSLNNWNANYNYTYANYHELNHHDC
Method in brief: as §1

ELF4 = ELF4 (Homo sapiens, UniProt Q99607 1-663)
Method in brief: as §1

ERF = target: T9, ERF (Homo sapiens, UniProt P50548 1-548)
T9 sequence: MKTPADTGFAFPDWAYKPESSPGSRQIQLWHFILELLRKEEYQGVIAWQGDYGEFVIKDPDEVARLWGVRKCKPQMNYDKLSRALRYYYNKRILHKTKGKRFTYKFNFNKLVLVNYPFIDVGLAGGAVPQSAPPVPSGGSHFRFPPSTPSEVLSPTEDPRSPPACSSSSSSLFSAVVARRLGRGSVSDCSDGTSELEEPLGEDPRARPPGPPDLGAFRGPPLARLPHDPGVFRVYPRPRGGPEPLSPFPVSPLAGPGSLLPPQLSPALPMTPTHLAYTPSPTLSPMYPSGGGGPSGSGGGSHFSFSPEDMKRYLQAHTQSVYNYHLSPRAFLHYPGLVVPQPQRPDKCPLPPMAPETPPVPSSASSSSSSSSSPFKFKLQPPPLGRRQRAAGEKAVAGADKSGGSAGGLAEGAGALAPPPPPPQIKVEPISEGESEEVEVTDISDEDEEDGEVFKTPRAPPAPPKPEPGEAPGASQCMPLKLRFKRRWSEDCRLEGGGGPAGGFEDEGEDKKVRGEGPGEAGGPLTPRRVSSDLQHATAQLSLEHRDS
Method in brief: as §1

ETV3L = target: T10, ETV3L (Homo sapiens, UniProt Q6ZN32 1-361)
T10 sequence: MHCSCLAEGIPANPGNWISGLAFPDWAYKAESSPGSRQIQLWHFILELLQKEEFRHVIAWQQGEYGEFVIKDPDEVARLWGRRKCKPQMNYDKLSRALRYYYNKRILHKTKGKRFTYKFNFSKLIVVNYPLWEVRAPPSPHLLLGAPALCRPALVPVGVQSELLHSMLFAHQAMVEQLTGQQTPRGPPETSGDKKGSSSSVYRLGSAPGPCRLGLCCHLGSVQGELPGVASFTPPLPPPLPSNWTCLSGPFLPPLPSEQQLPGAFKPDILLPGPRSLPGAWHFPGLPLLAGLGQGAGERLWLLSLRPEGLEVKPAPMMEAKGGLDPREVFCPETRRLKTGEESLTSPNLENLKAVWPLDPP
Method in brief: as §1

ETS2 = target: T11, ETS2 (Homo sapiens, UniProt P15036 1-469)
T11 sequence: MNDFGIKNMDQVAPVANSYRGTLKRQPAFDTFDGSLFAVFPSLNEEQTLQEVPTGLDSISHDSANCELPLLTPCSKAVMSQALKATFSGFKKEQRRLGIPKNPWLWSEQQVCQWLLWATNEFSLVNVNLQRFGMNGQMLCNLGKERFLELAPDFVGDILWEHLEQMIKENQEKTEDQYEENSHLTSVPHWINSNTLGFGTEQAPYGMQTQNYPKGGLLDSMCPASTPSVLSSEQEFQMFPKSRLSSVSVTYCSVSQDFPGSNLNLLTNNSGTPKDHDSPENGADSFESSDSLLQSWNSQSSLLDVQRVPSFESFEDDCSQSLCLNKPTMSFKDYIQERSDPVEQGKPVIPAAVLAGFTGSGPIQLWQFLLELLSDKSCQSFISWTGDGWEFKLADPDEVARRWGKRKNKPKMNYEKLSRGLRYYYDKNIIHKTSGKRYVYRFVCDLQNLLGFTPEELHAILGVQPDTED
Method in brief: as §1

ELF5 = target: T12, ELF5 (Homo sapiens, UniProt Q9UKW6-2 1-255)
T12 sequence: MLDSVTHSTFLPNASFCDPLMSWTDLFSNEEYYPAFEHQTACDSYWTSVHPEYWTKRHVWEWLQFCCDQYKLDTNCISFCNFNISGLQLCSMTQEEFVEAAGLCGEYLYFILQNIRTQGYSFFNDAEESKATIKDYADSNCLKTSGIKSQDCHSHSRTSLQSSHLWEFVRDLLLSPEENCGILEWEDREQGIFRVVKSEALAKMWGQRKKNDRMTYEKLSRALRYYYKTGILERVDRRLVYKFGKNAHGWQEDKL
Method in brief: as §1

ETV3 = target: T13, ETV3 (Homo sapiens, UniProt P41162-2 1-143)
T13 sequence: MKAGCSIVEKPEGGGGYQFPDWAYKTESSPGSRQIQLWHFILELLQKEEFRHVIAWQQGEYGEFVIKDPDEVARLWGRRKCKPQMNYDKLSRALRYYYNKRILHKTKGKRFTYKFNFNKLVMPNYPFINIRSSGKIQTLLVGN
Method in brief: as §1

ETV6 = ETV6 (Homo sapiens, UniProt P41212 1-452)
Method in brief: as §1

Chain of ELF4 (Q99607 whole entry): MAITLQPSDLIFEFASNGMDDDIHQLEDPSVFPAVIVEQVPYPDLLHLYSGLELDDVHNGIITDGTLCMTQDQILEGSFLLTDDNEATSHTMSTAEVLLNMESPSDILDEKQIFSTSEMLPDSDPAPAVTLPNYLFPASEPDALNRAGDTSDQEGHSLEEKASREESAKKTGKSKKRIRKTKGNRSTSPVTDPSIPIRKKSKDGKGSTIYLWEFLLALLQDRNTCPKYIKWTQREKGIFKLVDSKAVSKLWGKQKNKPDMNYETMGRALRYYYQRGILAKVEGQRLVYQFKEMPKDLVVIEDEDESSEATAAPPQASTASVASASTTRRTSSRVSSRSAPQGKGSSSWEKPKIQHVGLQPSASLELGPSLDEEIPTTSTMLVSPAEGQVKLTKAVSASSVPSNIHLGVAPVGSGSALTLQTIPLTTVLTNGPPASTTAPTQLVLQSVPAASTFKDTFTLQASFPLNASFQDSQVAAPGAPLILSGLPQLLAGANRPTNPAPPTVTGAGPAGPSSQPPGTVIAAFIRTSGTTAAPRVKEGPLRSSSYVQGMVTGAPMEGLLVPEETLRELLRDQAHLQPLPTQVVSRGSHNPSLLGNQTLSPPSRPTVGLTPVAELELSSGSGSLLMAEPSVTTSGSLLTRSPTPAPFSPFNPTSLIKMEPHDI
Chain of SPIB (Q01892 whole entry): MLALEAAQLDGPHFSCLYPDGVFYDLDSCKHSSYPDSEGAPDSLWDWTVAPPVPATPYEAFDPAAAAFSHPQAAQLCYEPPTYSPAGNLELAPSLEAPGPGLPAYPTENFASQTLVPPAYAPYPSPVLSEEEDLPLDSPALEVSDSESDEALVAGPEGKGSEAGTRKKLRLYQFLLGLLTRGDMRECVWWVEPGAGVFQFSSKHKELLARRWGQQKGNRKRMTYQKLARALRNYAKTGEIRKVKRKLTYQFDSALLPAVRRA
Chain of ETV5 (P41161 whole entry): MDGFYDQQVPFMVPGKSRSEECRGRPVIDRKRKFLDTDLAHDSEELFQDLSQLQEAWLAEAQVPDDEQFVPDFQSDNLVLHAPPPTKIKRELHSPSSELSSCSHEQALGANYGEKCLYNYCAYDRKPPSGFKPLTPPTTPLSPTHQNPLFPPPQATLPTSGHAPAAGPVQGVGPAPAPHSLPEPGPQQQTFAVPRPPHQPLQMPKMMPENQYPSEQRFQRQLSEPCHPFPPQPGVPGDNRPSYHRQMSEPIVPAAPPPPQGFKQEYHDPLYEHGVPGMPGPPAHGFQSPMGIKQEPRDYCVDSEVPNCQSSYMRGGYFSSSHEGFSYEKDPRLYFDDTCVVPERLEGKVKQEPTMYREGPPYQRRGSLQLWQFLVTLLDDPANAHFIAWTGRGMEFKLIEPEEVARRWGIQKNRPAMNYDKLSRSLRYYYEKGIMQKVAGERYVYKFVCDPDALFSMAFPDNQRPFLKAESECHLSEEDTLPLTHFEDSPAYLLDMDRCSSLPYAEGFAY
Chain of ETV6 (P41212 whole entry): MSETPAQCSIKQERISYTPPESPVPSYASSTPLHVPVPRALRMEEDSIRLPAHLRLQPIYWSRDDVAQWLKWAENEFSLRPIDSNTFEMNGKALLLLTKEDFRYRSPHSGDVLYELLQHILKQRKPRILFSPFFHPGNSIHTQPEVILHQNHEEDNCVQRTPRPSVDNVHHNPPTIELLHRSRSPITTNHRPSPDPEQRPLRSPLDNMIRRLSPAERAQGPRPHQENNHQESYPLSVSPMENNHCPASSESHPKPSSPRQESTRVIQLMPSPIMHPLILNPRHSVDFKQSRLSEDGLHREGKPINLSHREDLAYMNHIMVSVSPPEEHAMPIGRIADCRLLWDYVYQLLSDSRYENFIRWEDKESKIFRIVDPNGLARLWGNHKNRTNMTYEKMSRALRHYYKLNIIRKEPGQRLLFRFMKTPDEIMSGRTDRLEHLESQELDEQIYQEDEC
Chain of ELF1 (P32519 whole entry): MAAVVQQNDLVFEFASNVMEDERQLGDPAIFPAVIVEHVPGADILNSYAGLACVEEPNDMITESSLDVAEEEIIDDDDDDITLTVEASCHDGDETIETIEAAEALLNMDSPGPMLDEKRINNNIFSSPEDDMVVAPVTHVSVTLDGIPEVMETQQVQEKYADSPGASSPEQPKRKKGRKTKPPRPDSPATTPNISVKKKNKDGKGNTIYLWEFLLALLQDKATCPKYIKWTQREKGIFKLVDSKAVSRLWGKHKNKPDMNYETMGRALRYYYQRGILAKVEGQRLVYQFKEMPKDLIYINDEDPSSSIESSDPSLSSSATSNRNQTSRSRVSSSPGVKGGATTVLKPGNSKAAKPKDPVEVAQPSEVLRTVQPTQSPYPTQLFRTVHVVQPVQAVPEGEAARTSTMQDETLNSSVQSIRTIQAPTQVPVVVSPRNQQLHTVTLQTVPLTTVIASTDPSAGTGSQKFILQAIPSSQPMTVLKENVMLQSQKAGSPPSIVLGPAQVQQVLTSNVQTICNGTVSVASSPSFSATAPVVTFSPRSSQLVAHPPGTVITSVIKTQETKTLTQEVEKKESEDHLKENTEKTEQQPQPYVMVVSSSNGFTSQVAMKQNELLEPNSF

## CATACC
FLI1
  binding signal: 1.03 fold enrichment (6-mer frequency, TF over GST control)
ELK1
  binding signal: 1.06 fold enrichment (6-mer frequency, TF over GST control)
GABPA
  binding signal: 1.11 fold enrichment (6-mer frequency, TF over GST control)
ERG
  binding signal: 1.03 fold enrichment (6-mer frequency, TF over GST control)
ELF1
  binding signal: 1.09 fold enrichment (6-mer frequency, TF over GST control)
EHF
  binding signal: 1.1 fold enrichment (6-mer frequency, TF over GST control)
SPI1
  binding signal: 1.03 fold enrichment (6-mer frequency, TF over GST control)
SPIB
  binding signal: 1.04 fold enrichment (6-mer frequency, TF over GST control)
ELK3
  binding signal: 1.09 fold enrichment (6-mer frequency, TF over GST control)
FEV
  binding signal: 1.07 fold enrichment (6-mer frequency, TF over GST control)
ETV5
  binding signal: 1.04 fold enrichment (6-mer frequency, TF over GST control)
SPIC
  binding signal: 1.03 fold enrichment (6-mer frequency, TF over GST control)
ELF4
  binding signal: 1.1 fold enrichment (6-mer frequency, TF over GST control)
ERF
  binding signal: 1.03 fold enrichment (6-mer frequency, TF over GST control)
ETV3L
  binding signal: 1.17 fold enrichment (6-mer frequency, TF over GST control)
ETS2
  binding signal: 1.1 fold enrichment (6-mer frequency, TF over GST control)
ELF5
  binding signal: 1.04 fold enrichment (6-mer frequency, TF over GST control)
ETV3
  binding signal: 1.06 fold enrichment (6-mer frequency, TF over GST control)
ETV6
  binding signal: 1.01 fold enrichment (6-mer frequency, TF over GST control)

From publication PMC7862700, “An all-to-all approach to the identification of sequence-specific readers for epigenetic DNA modifications on cytosine”
